From PubChem BioAssay (NCI)
About 79,000 compounds went through this panel and 15% of them were active in at least one assay; those are over-represented in the sample as a whole. Unmarked numbers belong to inactive results. Active and inactive are the calls of the source. No stated cut-off is given here; in the data, active means growth inhibition above about 70%; inactive means the rest.

Key:
[1] = NCI Yeast Anticancer Drug Screen. Data for the rad50 strain (AID 155);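 further: 0% = growth of vehicle-only cultures of the same strain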; conditions: S. cerevisiae rad50 strain growth inhibition; at 50.0 µM; active compounds read high
In short: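 Readout: growth inhibition relative to vehicle-treated cultures. Compound exposure was carried out in a genetically defined yeast strain deficient in DNA damage repair.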

[2] = NCI Yeast Anticancer Drug Screen. Data for the sgs1 mgt1 strain (AID 161);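 further: 0% = growth of cultures given vehicle only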; conditions: S. cerevisiae sgs1 mgt1 strain, at 50.0 µM, active compounds read high
In short: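 Inhibition of yeast growth, normalised to vehicle-treated controls, is reported for a strain bearing genetic alterations in DNA damage repair.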

[3] = NCI Yeast Anticancer Drug Screen. Data for the cln2 rad14 strain (AID 165);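 further: 0% = growth equal to vehicle treated cultures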; conditions: S. cerevisiae cln2 rad14 strain, at 50.0 µM, active compounds read high
In short: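 Each compound was tested on cln2 rad14 yeast. Inhibition of growth was calculated against vehicle-exposed controls.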

[4] = NCI Yeast Anticancer Drug Screen. Data for the bub3 strain (AID 167); conditions: S. cerevisiae bub3 mutant strain, at 50.0 µM, active compounds read high
In short: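 Readout: yeast growth inhibition, expressed relative to vehicle-only wells. The test organism is a mutant strain from a panel with lesions in DNA repair or checkpoint genes.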

[5] = NCI Yeast Anticancer Drug Screen. Data for the mlh1 rad18 strain (AID 175); conditions: S. cerevisiae mlh1 rad18 strain growth inhibition; at 50.0 µM; active compounds read high
In short: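 Vehicle-treated cultures served as the reference for growth inhibition in a yeast strain carrying DNA damage repair alterations exposed to each compound.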

[6] = NCI Yeast Anticancer Drug Screen. Data for the mec2-1 strain (AID 157); conditions: S. cerevisiae mec2-1 strain, at 50.0 µM, active compounds read high
In short: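 Vehicle-treated cultures served as reference for growth inhibition of compound-exposed mec2-1 yeast.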

SMILES	growth inhibition [1]	growth inhibition [2]	growth inhibition [3]	growth inhibition [4]	growth inhibition [5]	growth inhibition [6]
C(=C\c1cccs1)/CN1CCC2CCC(C2)C1 (centres undefined)	-3.25%	2.1%	-17.1%	6.35%	-10.8%	
O=C(Nc1ncn[nH]1)C(Cl)(Cl)Cl	-4.1%	-7.15%	-53%	-2%	-7.25%	
Nc1c([N+](=O)[O-])cncc1[N+](=O)[O-]	-30.6%	-14.3%	-40.6%	-41.9%	-6.8%	
COc1cc2c(cc1O)-c1c(OC)c(O)cc3c1C(C2)N(C)CC3 (centres undefined)	-20.6%	-22.6%	-16.4%	-24.4%	-46.9%	
OC(Cc1ccccn1)C(Cl)(Cl)Cl (centres undefined)	-10.2%	-1.7%	-15.6%	4.35%	3.9%	
CCCCCCCC(=O)O.[Ni]	-15.1%	-2.3%	8.45%	-18.4%	-18.5%	
Cc1ccc(S(=O)(=O)OC2CN3CCC2CC3)cc1 (centres undefined)	62.4%	42.7%	26.8%	38.4%	51.5%	
CC(=O)Oc1cccc(C#N)c1	-3.1%	1.7%	-24.8%	6.65%	5.05%	
CCOC(=O)CC(Br)C(=O)CBr (centres undefined)	-9.15%	7.15%	-17.8%	2.6%	-9.6%	
COC(=O)C1=CO[C@@H](C)[C@@H]2CN3CCc4c([nH]c5cc(OC)ccc45)[C@@H]3C[C@H]12	-0.2%	-11.1%	-2.9%	-27%	-19.2%	
Cc1ccccc1C(=O)[O][Pb]([CH3])([CH3])[CH3]	21.4%	-6.5%	-27.9%	0%	7%	
Cc1cc[n+](CCc2ccccc2)cc1	7.95%	15.2%	-8.35%	8.75%	9.6%	
Oc1ccccc1C1NCCc2[nH]cnc21 (centres undefined)	39%	14.4%	30.8%	4.15%	7.9%	
CCCCCCCCCNP(=O)(OCc1ccccc1)N(CCCl)CCCl (centres undefined)	55.5%	40.2%	34.8%	-0.4%	26.4%	
O=Cc1ccccc1O.[Nd]	-0.65%	17.2%	6.65%	3.9%	6.6%	
CCN(CC)/C(=C\Cl)Nc1ccccn1	-0.9%	-0.7%	3.35%	6.55%	-2.45%	
Cc1ccccc1-n1c(C)nc2ccccc2c1=O	-29.3%	-1.35%	11.6%	1.5%	-20.7%	
[Cl][Hg][c]1ccccc1N=Nc1ccccc1		94.4% (active)	97% (active)	98% (active)	94.5% (active)	98.5% (active)
COc1ccc(NC2=C(C)C(=O)C3=C(C2=O)[C@H](COC(N)=O)[C@]2(OC)[C@@H]4N[C@@H]4CN32)cc1		74.8% (active)	71.6% (active)	69.4%	73.7% (active)	79.7% (active)

SMILES	growth inhibition [1]	growth inhibition [2]	growth inhibition [3]	growth inhibition [4]	growth inhibition [5]	growth inhibition [6]
CC[C@@]1(O)C(=O)OCc2c1cc1n(c2=O)Cc2cc3cc(OC)ccc3nc2-1		86.7% (active)	80.7% (active)	83.6% (active)		
CCOP(=O)(OCC)/C(C#N)=C/c1cccc(OC)c1		45.6%	16.9%	30.8%	63%	
COc1cc(C)c(OP(=O)(OC)OC)cc1C		13.6%	59.1%	1.7%	-0.65%	0.7%
CC1(Cl)C(=O)NC(=O)NC1O (centres undefined)		12.2%	20.4%	0.1%	19.1%	2.5%
COC(=O)C1(O)c2ccccc2N=C2C1CCN2C (centres undefined)		-8.85%	6.4%	6.3%	16.9%	-11.4%
COc1ccc(CC[N+](C)(C)C)cc1					32.5%	-2.5%
CNC1(c2ccc(F)cc2)CCCCC1		-11.5%	8.05%	-13.8%	-30.8%	-23.1%
O=[N+]([O-])c1ccc(C[N+]23CCN(CC2)CC3)cc1					3.8%	-16.7%
COc1cc2c(cc1OC)C13CCN4C=C5CCOC6CC(=O)N2C1C6C5CC43 (centres undefined)		-12.7%	1.75%	-60%	16.8%	-8.7%
CCN(CC)c1ccc([P+](=O)O)cc1		-9.4%	-27.6%	-7.4%	-8.4%	-9.45%
CC(=O)OCC1OC([Se-])C(OC(C)=O)C(OC(C)=O)C1OC(C)=O.N#CCC[PH+](CCC#N)CCC#N.[Au+] (centres undefined)		-4.55%	-15.8%	1.75%	10.1%	6.75%
COC1=CC=C2[C@@H]3Cc4ccc(OC)c5c4[C@]2(CCN3CCCl)C1O5 (some centres undefined)		4.75%	8.2%	6.85%	10.6%	-5.35%
Cc1cc(C)c(C#N)c(SSC(Cl)(Cl)Cl)n1		59.2%	15.1%	61.9%	40.9%	18.9%
CCOC(=O)C(C#N)c1ccccc1 (centres undefined)		18%	14.1%	-9.55%	43.4%	19.1%
COc1cc(C2c3[nH]c4ccccc4c3C[C@H]3COC(=O)N23)cc(OC)c1OC (some centres undefined)		57.5%	24.4%	54%	-10.2%	15.3%
c1ccc(C2(N3CCOCC3)CSC2)cc1		1.15%	-16.9%	-44.6%	-6.75%	-4.8%
O=C(C/C(=N/O)C(=O)NC1=C(Cl)C(=O)c2ccccc2C1=O)CC(c1ccccc1)c1c(O)c2ccccc2oc1=O (centres undefined)		82.5% (active)	76.8% (active)	84.7% (active)	87.6% (active)	81.1% (active)
CC(=O)[O-].CC(=O)[O-].O=C(N/N=C/c1cc(Cl)cc(Cl)c1O)c1ccncc1.[Cu+2]		10.7%	51.1%	-4.05%	9.85%	2.75%
[Br][Sn]([Br])([CH2][Sn]([Br])([c]1ccccc1)[c]1ccccc1)[c]1ccccc1					81.7% (active)	

SMILES	growth inhibition [1]	growth inhibition [2]	growth inhibition [3]	growth inhibition [4]	growth inhibition [5]	growth inhibition [6]
NCCc1c[nH]c2ccccc12		-15.8%	9%	-0.75%	-12.8%	-3.3%
CN1C2CCC1C(Br)C(=O)C2 (centres undefined)					-51.2%	
Cn1cnnc1N		6.3%	4.4%	13.2%	4.35%	5.7%
N.N.NC(CS)C(=O)[O-].NC(CS)C(=O)[O-].[Pt+4] (centres undefined)		3.25%	-21.6%	-12.8%	15.4%	-4%
O=[N+]([O-])OC(c1ccncc1)C(O[N+](=O)[O-])c1ccncc1 (centres undefined)		-6.25%	16.9%	-5.3%	21.3%	-2.35%
O=C(/C=C/c1ccccc1)CCC1C(=O)NC(=S)NC1=O		27.2%	0.4%	-17.1%	-34.5%	3.35%
[C-]#[O+].[C-]#[O+].[C-]#[O+].[C-]#[O+].[C-]#[O+].[C-]#[O+].[Fe].[Fe].c1ccc([P-]c2ccccc2[P-]c2ccccc2)cc1 (centres undefined)		-11.3%	26.9%	12.6%	18.7%	26.9%
CC(Cl)CN1CCCCC1 (centres undefined) (tested in a mixture with another compound)		23.8%	7.75%	3.2%	17.9%	1.25%
CNCCc1ccc(O)c2ccc3ccc(OC)c(O)c3c12		-14.2%	5.25%	-17.3%	4.05%	-7.25%
N#Cc1ccc(Cc2ccccn2)cc1Cl		-8.9%	2.1%	-18.9%	4.25%	-1.55%
COC1OOC(OC)c2ccccc2-c2ccccc21 (centres undefined)		4.1%	-14.1%	15.5%	4.15%	-9.7%
O=C1CCCN1		3.1%	-4.85%	-0.2%	-11.7%	-1.7%
CCCCCC(N)CC(=O)O (centres undefined)		4.25%	8.1%	-2.25%	9.85%	-21.1%
O=C1NC(=O)C(CCO)(c2ccccc2)C(=O)N1		-4.4%	-6.25%	-11.7%	-4.15%	
S=C=Nc1cccc2ccccc12		-10.1%	17.5%	-6.45%	-6.1%	-11.8%
CC(=O)O[C@H]1C(=O)[C@@]2(C)[C@H]([C@H](OC(=O)c3ccccc3)[C@@]3(O)C[C@H](O)C(C)=C1C3(C)C)[C@]1(OC(C)=O)CO[C@@H]1C[C@@H]2O		6%	8.35%	12.5%	-0.15%	-10.9%
Cc1c2ccccc2c(C)c2c1cc[n+]1ccccc21		15.2%	0.05%	1.05%	1.8%	-1.35%
C=CCC1(O)CCC2C3CCC4=CC(=O)CCC4=C3C=CC21CC (centres undefined)		20.4%	19.9%	21.5%	21.6%	-7.35%
CC1C2C=CC1C(c1c3ccc(=O)cc-3oc3cc(O)ccc13)C2C(=O)O (centres undefined)					21.4%	2.15%
